JMJD2A Tudor – JMJD2A Tudor domain (human) inhibition; AID 504339; O75164; hit rate 4.4% among 390,000; AlphaScreen JMJD2A-Tudor / H3K4me3 peptide binding; Potency, µM (highest dose often 114 µM), for the others: at the top dose activity change, negative = inhibition, most hits filed as inhibitors; further: potency means the concentration at half of the fitted maximal effect; on the % scale 0 is the no-effect control and ±100 the full control effect; nearly all actives have a fitted effect of over 50% in size
G9a inh-1 – G9a (human) methyltransferase inhibition. hit rate 8.8% among 350,000. G9a H3K9 monomethylation, AlphaScreen, 2 h. Potency, µM (series often up to 102 µM), without a hit: top-dose activity, negative = inhibition, most hits filed as inhibitors; further: potency means the concentration at half of the fitted maximal effect; on the % scale 0 is the no-effect control and ±100 the full control effect; nearly all actives have a fitted effect of over 75% in size
Target sequence (Q96KQ7 913-1193 limits assumed): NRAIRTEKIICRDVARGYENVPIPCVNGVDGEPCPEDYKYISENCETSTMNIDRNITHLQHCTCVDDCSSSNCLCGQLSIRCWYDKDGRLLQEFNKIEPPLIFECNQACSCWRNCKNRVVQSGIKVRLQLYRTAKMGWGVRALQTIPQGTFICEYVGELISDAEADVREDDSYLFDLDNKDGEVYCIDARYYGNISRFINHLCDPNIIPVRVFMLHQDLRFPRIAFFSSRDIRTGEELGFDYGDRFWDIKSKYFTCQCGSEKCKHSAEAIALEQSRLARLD
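G9a (20 nM) was preincubated 15 min with compound, then reacted 2 h at room temperature with 500 nM biotin-H3K9 peptide and 20 µM SAM. Monomethyl-H3K9 detected by AlphaScreen using anti-H3K9me1 antibody.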
Sfp inh – inhibitors of Bacillus subtilis Sfp phosphopantetheinyl transferase. Biochemical Sfp PPTase activity, qHTS. Potency, µM, without a hit: largest response in the series, negative = inhibition, usual class: inhibitors. hit rate 3.5% among 310,000;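 further: the enzyme is Sfp with the accession as filed and its product quenches rhodamine fluorescence; potency means the concentration at half of the fitted maximal effect; 0% = enzyme reaction without inhibitor and -100% = no enzyme wells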
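Step 1, compound plus 15 nM Sfp-PPTase, 15 min, room temperature. Step 2, add rhodamine-CoA (5 uM) and BHQ-2-YbbR (12.5 uM). Step 3, read 525/598 nm fluorescence at 0 and 30 min.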
BAZ2B inh – inhibitors of human BAZ2B bromodomain; hit rate 4.4% among 360,000; AlphaScreen BAZ2B-H3K14Ac peptide displacement; Q9UIF8; Potency, µM (highest dose often 114 µM), for the others: at the highest dose activity change, negative = inhibition, usual class: inhibitors; further: potency means the concentration at half of the fitted maximal effect; on the % scale 0 is the no-effect control and ±100 the full control effect; nearly all actives have a fitted effect of over 60% in size
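AlphaScreen luminescence quantifies BAZ2B engagement of H3K14Ac peptide; the protein and biotinylated peptide are both at 50 nM final, buffer PBS pH 7.4 with 0.01% Tween-20, all steps at room temperature.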
HP1b binding inh – HP1-beta chromodomain-methylated histone interaction inhibition; P83916; AlphaScreen HP1-beta / biotin-H3K9me3 peptide binding; Potency, µM (titrated, usually from 114 µM), without a hit: at the highest dose activity change, negative = inhibition, hits mostly inhibitors; hit rate 0.56% among 390,000; AID 540317; further: potency means the concentration at half of the fitted maximal effect; nearly all actives have a fitted effect of over 70% in size
Target sequence (P83916 whole entry, looked up): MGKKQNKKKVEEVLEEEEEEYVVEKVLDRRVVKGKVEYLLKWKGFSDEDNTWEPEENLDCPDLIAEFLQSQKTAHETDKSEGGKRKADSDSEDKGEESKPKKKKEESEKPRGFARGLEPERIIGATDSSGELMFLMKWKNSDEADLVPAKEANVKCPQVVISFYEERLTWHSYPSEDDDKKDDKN
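HP1-beta protein (50 nM final) preincubated 30 min at room temperature with biotinylated H3(1-18)K9me3 peptide (50 nM) in PBS pH 7.4, 0.01% Tween-20, then compound added for 30 min. AlphaScreen streptavidin donor/nickel chelate acceptor beads (10 ug/mL final), 30 min dark, luminescence read.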
Sfp inh conf – confirmation of Bacillus subtilis Sfp PPTase inhibitors. shares compounds with Sfp inh. Sfp PPTase enzymatic assay, qHTS titration. Potency, µM (doses to about 114 µM), without a hit: at the top dose activity change, negative = inhibition, actives largely listed as inhibitors. hit rate 79% among 380. AID 2701;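 further: potency means the concentration at half of the fitted maximal effect; plate controls were uninhibited Sfp reaction for no effect and no enzyme control for full effect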
Target sequence (Q9F4F7 whole entry, looked up): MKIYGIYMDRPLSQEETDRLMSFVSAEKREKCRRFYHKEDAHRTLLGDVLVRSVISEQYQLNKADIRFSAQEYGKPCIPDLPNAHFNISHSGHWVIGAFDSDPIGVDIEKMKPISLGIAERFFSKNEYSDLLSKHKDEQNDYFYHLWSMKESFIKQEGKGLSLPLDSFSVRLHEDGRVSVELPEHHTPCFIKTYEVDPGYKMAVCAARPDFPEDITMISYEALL
Sfp PPTase gel – Blocks Sfp PPTase activity, gel read-out | shares compounds with Sfp inh | purified Sfp, gel-based phosphopantetheinylation read-out | Potency, µM, actives largely listed as inhibitors | hit rate 20% among 210;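 active means potency below 100 µM; inconclusive means dose-dependent response but potency above 100 µM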;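 further: band intensities scaled against SCH202676 control wells before curve fitting; potency is an IC50 for inhibitors of Sfp transfer activity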
ME-1 growth – inhibitors of ME-1 leukemia cell proliferation, CBFb-RUNX1 project; shares compounds with BAZ2B inh; ME-1 cell proliferation, ATP luminescence, 48 h; Potency, µM (top dose mostly 56.1 µM), for inactives: at the top dose activity change, negative = inhibition, usual class: inhibitors; hit rate 20% among 140; AID 504370
G9a inh-2 – confirmation of human histone methyltransferase G9a inhibitors; shares compounds with JMJD2A Tudor; G9a H3K9 monomethylation, AlphaScreen, 2 h; Potency, µM, usual class: inhibitors; hit rate 89% among 370; further: potency means the concentration at half of the fitted maximal effect; nearly all actives have a fitted effect of over 65% in size
An asterisk follows results filed as active; i = inactive; ? = inconclusive; / = no result shown; ! = a repeat was not active; [ ] = dose if it differs, or a comment. An excerpt weighted towards active compounds, which were near 12% of everything screened. Unless noted, the call rests on the fitted dose curve; in most records, active means well fitted curve in the direction sought with a large enough effect; inconclusive means small, poorly fitted or top-dose-only effect, or another doubt; inactive means no such curve, though single readings can be large; an effect the other way counts as inactive or inconclusive.

SMILES	JMJD2A Tudor	G9a inh-1	Sfp inh	BAZ2B inh	HP1b binding inh	Sfp inh conf	Sfp PPTase gel	others
Cc1ccc(CNC(=O)CCC2CCCN(Cc3cccc4ncccc34)C2)o1 (stereo unspecified)	-20.3%[57.1 µM]	5.4%	6.2%	-2.3%	1.8%	/	/
O=C(Nc1ccc(F)cc1)C1=CC(=O)N2CCN=C2S1	/	1µM*	0.562µM*	?	/	11.8µM*	/
CC(C)C(c1nnnn1Cc1ccc(F)cc1)N1CCN(c2ccc(O)cc2)CC1 (stereo unspecified)	39.8µM*	12.6µM*	15.8µM*	-33.4%	70.8µM*	46.9µM*	/
CNC(=O)c1c(N)sc2c1CCCCC2	/	10µM*	20µM*	-9.9%	/	21µM*	/
COc1ccc(NC(=O)Nc2c(C)n(C)n(-c3ccccc3)c2=O)cc1	-13.1%	8.8%[59 µM]	29.9%	13.0%	16.1%	/	/
N=c1c2c3c(sc2ncn1Cc1ccco1)CCCCC3	-16.0%	21.3%[59 µM]	12.6µM*	11.8%	5.1%	-7.3%	i
COc1ccccc1NC(=O)c1c(NC(=O)CCC(=O)O)sc2c1CCCCC2	-17.9%	-48.0%	10µM*	-16.0%	21.2%	21µM*	/
COc1cccc(NC(=O)Nc2cccs2)c1	-18.4%	10µM*	11.2µM*	7.9%	10.4%	29.6µM*	i
Nc1nnc2c(n1)CCCC2	22.4µM*	?	44.7µM*	50.1µM*	21.3%	52.7µM*	6.17µM*
COc1ccc(-c2csc(Nc3ccc(C)cn3)n2)cc1	-28.9%	20µM*	6.31µM*	?	-13.3%	59.1µM*	i
N#C/C(=C\c1ccc(-c2cccc(Cl)c2)o1)C(=O)Nc1cccc(C(F)(F)F)c1	-26.8%	-48.0%[59 µM]	/	-5.5%	12.5%	/	/
O=C(/C=C/c1ccncc1)c1ccc(NC(=O)c2ccccc2F)cc1	56.2µM*	14.1µM*	5.62µM*	50.1µM*	-1.5%[57 µM]	52.7µM*	/
CC/C(=C(\c1ccccc1)c1ccc(OCCN(C)C)cc1)c1ccccc1	44.7µM*	18.9µM*!	50.1µM*!	35.5µM*	?	46.9µM*	i	ME-1 growth=24.4µM*
CCN(CC)c1ccc(/C=N/NC(=O)C(O)(c2ccccc2)c2ccccc2)o1	/	28.2µM*	7.08µM*	-8.1%	/	11.8µM*	/
O=S1(=O)CC(O)C(NCc2ccco2)C1 (stereo unspecified)	7.2%	-10.3%[59 µM]	7.4%	0.1%	16.0%	/	/
Clc1ccc(-c2nn3c(C4COc5ccccc5O4)nnc3s2)cc1 (stereo unspecified)	-23.5%	7.08µM*	14.1µM*	-21.6%	?	33.2µM*	/
O=C(NCc1ccccc1)C1Cc2ccccc2CN1C(=O)c1ccco1 (stereo unspecified)	-19.7%	-47.1%	8.6%	-37.0%	39.0%	/	/
C#CCOCCOCCOCCNc1nc(N2CCOCC2)nc(N2CCN(C(=O)CCCCCCCCCCNC(=O)[C@H]([C@@H](C)CC)n3cc(CCCCN=C(N)N)nn3)CC2)n1	-34.3%	-3.3%[2.33 µM]	/	?	19.8%	/	/
CC(=O)C1=C(C)OC(N)=C(C#N)C1c1cccc2ccccc12 (stereo unspecified)	-14.4%	/	-25.3%	-14.5%	0.8%	/	/
CCN1CCN(c2cc(C)c3cc(NC(=S)N(C)Cc4ccccc4)ccc3n2)CC1	?	?	7.2%	-32.9%	13.4%	/	/
Cn1c(/N=C/c2c(O)ccc3ccccc23)nc2ccccc21	39.8µM*	1.78µM*	0.891µM*	56.2µM*	?	-9.1%	/
c1cn2cc(CSC3CCCCC3)nc2s1	-20.3%	?	3.16µM*	14.0%	42.1%	0.4%	i
COc1ccccc1CNc1ccc(N2CCCCC2)cc1	31.6µM*	?	17.8µM*	12.6µM*	31.6µM*	46.9µM*	i	G9a inh-2=1.12*
CC(C)(C)c1ccc(C(=O)CCCN2CCC(OC(c3ccccc3)c3ccccc3)CC2)cc1	/	2.7%[59 µM]	50.1µM*	/	/	46.9µM*	i
CO/N=C(/C(=O)N[C@@H]1C(=O)N2C(C(=O)O)=C(CSC(=O)c3ccco3)CSC12)c1csc(N)n1 (stereo partly specified)	/	?	56.2µM*	/	/	46.9µM*	6.17µM*
SMILES	JMJD2A Tudor	G9a inh-1	Sfp inh	BAZ2B inh	HP1b binding inh	Sfp inh conf	Sfp PPTase gel	others
Cc1ccc(Cn2c(=S)[nH]c3ccc(N4CCOCC4)cc3c2=O)o1	22.4µM*	?	2.51µM*	?	?	2.64µM*	/
O=C(CN1C(=O)CC(c2ccco2)Sc2ccccc21)Nc1ccccc1F (stereo unspecified)	?	?	15.8µM*	?	1.3%	21µM*	/
CCC1CCCCN1C(=S)NC(=O)c1cc(Br)ccc1Cl (stereo unspecified)	-26.2%	9.4%[59 µM]	/	-36.0%	36.5%	/	/
S=C(Nc1ccc(Cl)cc1)Nc1ccc2c(c1)OCCO2	-15.4%	/	4.4%	-25.7%	9.1%	/	/
Cc1ccc(CCNC(=O)c2ccc(Cn3c(=O)c4cccn4c4cccnc43)cc2)cc1	-28.6%	6.2%[59 µM]	/	-16.2%	21.7%	/	/
COc1cc2nc(NCCc3ccc(Cl)cc3)n3nc(-c4ccccc4)nc3c2cc1OC	-7.6%	-18.9%[59 µM]	/	-29.1%	22.2%	/	/
CC(=O)N=c1sc(S(N)(=O)=O)nn1C	-7.2%	12.6µM*	25.1µM*!	-16.6%	33.9%	46.9µM*	i
COc1cc(NCc2ccc3nc(N)nc(N)c3c2C)cc(OC)c1OC	/	10µM*	31.6µM*	/	/	37.3µM*	/
CCC1CCCCN1Cc1cc(OC)c(O)c([N+](=O)[O-])c1 (stereo unspecified)	-12.7%	?	-4.8%	-10.7%	3.3%	/	/
CC(C)[C@H](N)c1cn([C@@H](CO)C(=O)N2CCNCC2)nn1	-30.8%	26.9%[2.33 µM]	/	?	15.2%	/	/
CC(=O)N(C)c1ccc(N=Nc2c(C)[nH]n(C(N)=S)c2=O)cc1	-15.5%	7.6%[59 µM]	?	-13.0%	43.8%	/	/
O=C(OCc1ccccc1)c1cccnc1	/	1.41µM*	31.6µM*	/	/	37.3µM*	?	G9a inh-2=2.57*
CO/N=C(\C(=O)N[C@@H]1C(=O)N2C(C(=O)[O-])=C(C[n+]3cccc4c3CCC4)CS[C@H]12)c1csc(N)n1	/	-26.7%[12.7 µM]	56.2µM*	/	/	41.8µM*	55.6µM*
CC(C)N(C(=O)Nc1ccc2nsnc2c1)C(C)C	79.4µM*	/	4.47µM*	-1.2%	-13.8%	23.5µM*	i
COC(=O)[C@H](Cc1ccccc1)NC(=O)[C@H]1C[C@@H]1[C@H](NC(=O)OCc1ccccc1)c1ccccc1	/	/	-24.3%	/	/	/	/
CCOc1ccc2[nH]c(=O)c(C(c3nnnn3Cc3ccco3)N3CCC(C)CC3)cc2c1 (stereo unspecified)	-24.1%	?	3.55µM*	-34.9%	40.1%	8.35µM*	/
CC(=O)Nc1nonc1-c1nnc(SCc2ccc(F)cc2)n1C	8.6%	2.6%[59 µM]	/	-2.3%	46.0%	/	/

Bioassay records (PubChem)
